Sampled rows, rich in hits. Any-hit rate of the full collection: about 6.8%.
DPM-DC inhibit = S. pneumoniae DPM-DC inhibition. purified DPM-DC, PK/LDH coupled NADH fluorescence. calls only at 10 µM. actives 0.49% (n = 65,000). AID 556;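 active means the 320 compounds with the highest percent inhibition in the single-dose primary screen, excluding strongly autofluorescent ones, cut at about 32% in these data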;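 further: kinetic rate of NADH fluorescence loss reporting ADP formed by the decarboxylase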
Spn PMK inh = S. pneumoniae PMK inhibition; purified PMK, PK/LDH-coupled NADH absorbance 340 nm; inhibition, % at 10 µM; actives 0.49% (n = 65,000); AID 539;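 active means top-ranked compounds by inhibition in the single 10 µM screen, taking a fixed number of the strongest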
NADH enzymes = inhibitors of enzymes used to reach an NAD/NADH endpoint; coupled PK/LDH NADH assays, four targets; IC50, µM (doses to about 10 µM); actives 0.02% (n = 65,000);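 active means single-dose screening hits from any of four coupled enzyme assays that gave an IC50 when retested across doses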;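 further: the DPM-DC format reads NADH fluorescence rather than 340 nm absorbance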
Spn MK inh = blocks S. pneumoniae mevalonate kinase; actives 0.48% (n = 65,000); purified MK, PK/LDH-coupled NADH absorbance 340 nm; AID 555; inhibition, % at 10 µM;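 active means ranked among the strongest by inhibition in the single 10 µM screen, a fixed top-ranked set picked for dose follow-up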
Abs 340nm = absorbance at 340 nm; AID 708; 65,000 tested, under 10 active; compound absorbance at 340 nm, fold over control; fold change at 10 µM;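 active means at 10 µM dose, initial 340 nm absorbance at least 2 fold that of control wells; inactive means change under 2 fold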;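 further: initial absorbance extrapolated from kinetic A340 decline of NADH oxidation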
Autofluor 339 = intrinsic fluorescence of library compounds, ex339/em460 – biochemical, MLSMR library, data from DPM-DC assay, artefact control, profiling panel. compound autofluorescence, ex339/em460 nm, NADH buffer; active compounds read high; 1 = no-compound wells, NADH background. fluorescence fold increase at 10 µM. actives 5.5% (n = 65,000). AID 709;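 active means at 10 µM, mean starting fluorescence two-fold or more over control wells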;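 further: signal is the first read of a kinetic run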
A number is an active result; [ ] = another dose, or the depositor's remark.

Results for CCC(c1nnc(SCC(=O)NCCc2ccc(Cl)cc2Cl)o1)N(C)C (stereo not drawn) ?
DPM-DC inhibit: inactive; Spn PMK inh: inactive; NADH enzymes: inactive; Spn MK inh: inactive; Abs 340nm: inactive; Autofluor 339: inactive

What do the screens show for `COc1ccc(-c2cc(C(=O)N3CCN(c4ccccn4)CC3)c3ccccc3n2)cc1`?
DPM-DC inhibit: inactive; Spn PMK inh: inactive; NADH enzymes: inactive; Spn MK inh: inactive; Abs 340nm: inactive; Autofluor 339: 2.7

What do the screens show for `c1csc(C2C3=C(Nc4ncnn42)c2ccccc2OC3)c1` (stereo not drawn)?
DPM-DC inhibit: inactive; Spn PMK inh: inactive; NADH enzymes: inactive; Spn MK inh: inactive; Abs 340nm: inactive; Autofluor 339: 2.3

How did Cc1c(NC(=O)CSc2nnc(-c3cccc(Cl)c3)o2)c(=O)n(-c2ccccc2)n1C do in these assays?
DPM-DC inhibit: inactive; Spn PMK inh: inactive; NADH enzymes: inactive; Spn MK inh: inactive; Abs 340nm: inactive; Autofluor 339: inactive

Results for CC(C)c1nc(N2CCN(C(=O)c3ccccc3)CC2)c(C#N)c2c1COC(C)(C)C2 ?
Spn PMK inh: inactive; NADH enzymes: inactive; Spn MK inh: inactive; Abs 340nm: inactive; Autofluor 339: 2.1

Results for CCc1nnc(NC(=O)CSc2nnc(COc3ccccc3)n2Cc2ccccc2)s1 ?
DPM-DC inhibit: active; Spn PMK inh: inactive; NADH enzymes: inactive; Spn MK inh: inactive; Abs 340nm: inactive; Autofluor 339: inactive

Results for CCS(=O)(=O)NCc1csc(C)n1 ?
DPM-DC inhibit: inactive; Spn PMK inh: inactive; NADH enzymes: inactive; Spn MK inh: inactive; Abs 340nm: inactive; Autofluor 339: inactive

How did COc1ccccc1N1CCN(Cc2ccsc2)CC1 do in these assays?
DPM-DC inhibit: inactive; Spn PMK inh: inactive; NADH enzymes: inactive; Spn MK inh: 42; Abs 340nm: inactive; Autofluor 339: inactive

Results for O=C(NCc1nnc(SCC(=O)N2CCN(c3ccccc3)CC2)o1)c1ccco1 ?
DPM-DC inhibit: inactive; Spn PMK inh: inactive; NADH enzymes: inactive; Spn MK inh: 42; Abs 340nm: inactive; Autofluor 339: inactive

How did CCCc1cc(=O)[nH]c(SCC(=O)NC2CCCCC2)n1 do in these assays?
DPM-DC inhibit: inactive; Spn PMK inh: inactive; NADH enzymes: inactive; Spn MK inh: inactive; Abs 340nm: inactive; Autofluor 339: inactive

How did Cc1noc(C)c1COc1ccc(C(=O)OCc2nnc(-c3ccc(Cl)cc3)o2)cc1 do in these assays?
DPM-DC inhibit: inactive; Spn PMK inh: inactive; NADH enzymes: inactive; Spn MK inh: inactive; Abs 340nm: inactive; Autofluor 339: inactive

Results for CCn1c(-c2ccc(N)cc2)nc2ccccc21 ?
DPM-DC inhibit: inactive; Spn PMK inh: inactive; NADH enzymes: inactive; Spn MK inh: inactive; Abs 340nm: inactive; Autofluor 339: inactive

How did COc1cc(NC(=O)c2cc3ccccc3o2)c(OC)cc1Cl do in these assays?
Spn PMK inh: inactive; NADH enzymes: inactive; Spn MK inh: inactive; Abs 340nm: inactive; Autofluor 339: 2.2

What do the screens show for `CCn1c(COc2ccc3c(c2)CCCC3)nnc1SCC(=O)Nc1nccs1`?
DPM-DC inhibit: inactive; Spn PMK inh: inactive; NADH enzymes: inactive; Spn MK inh: inactive; Abs 340nm: inactive; Autofluor 339: inactive

Results for CSc1ccc(CN2CCC(O)CC2)cc1 ?
DPM-DC inhibit: inactive; Spn PMK inh: inactive; NADH enzymes: inactive; Spn MK inh: 58; Abs 340nm: inactive; Autofluor 339: inactive

What do the screens show for `COCCCn1cnc2c(c1=O)c1nc3ccccc3nc1n2-c1ccccc1`?
DPM-DC inhibit: inactive; Spn PMK inh: inactive; NADH enzymes: inactive; Spn MK inh: inactive; Abs 340nm: inactive; Autofluor 339: 3.1

Results for CCOC(=O)c1[nH]c2ccc(OC)cc2c1N=CN(C)C ?
DPM-DC inhibit: inactive; Spn PMK inh: inactive; NADH enzymes: inactive; Spn MK inh: inactive; Abs 340nm: inactive; Autofluor 339: 2.8

What do the screens show for `CCOC(=O)c1c(NC(=O)c2noc3c2CCCC3)sc(C)c1C`?
DPM-DC inhibit: inactive; Spn PMK inh: inactive; NADH enzymes: inactive; Spn MK inh: inactive; Abs 340nm: inactive; Autofluor 339: 3.3

What do the screens show for `N#Cc1nc(COc2ccccc2)oc1NCCCn1ccnc1`?
DPM-DC inhibit: inactive; Spn PMK inh: inactive; NADH enzymes: inactive; Spn MK inh: inactive; Abs 340nm: inactive; Autofluor 339: inactive

How did CCN(CC)C(=O)C1CCCN(Cc2ccc(N(C)C)cc2)C1 (stereo not drawn) do in these assays?
DPM-DC inhibit: inactive; Spn PMK inh: inactive; NADH enzymes: inactive; Spn MK inh: 50.0; Abs 340nm: inactive; Autofluor 339: inactive
